In ChEMBL document CHEMBL4513216, “Probing the Open Global Health Chemical Diversity Library for Multistage-Active Starting Points for Next-Generation Antimalarials” (ACS Infect Dis, 2020) one finds INHIBITION data, which are given here for 58 compounds.

Hit rate of the full screen: of about 69,000 compounds, about 8,600 (12%) showed an effect of 50% or more. The list comes from a sample in which strong results are over-represented; it also holds similar structures and randomly drawn compounds.

The assay concerns Plasmodium berghei. Put plainly: Screen against P. berghei liver stage (PbLuc), transformed with Luciferase, at 10uM. It is filed as functional, HepG2. The settings on record: tested at 10 uM.
On to `Cn1nc(Cn2cccn2)c2c1CN(Cc1ccsc1)C2`, for which the INHIBITION amounted to -41.8%.
As for `CN(Cc1cc(Br)cs1)Cc1nnsc1Cl`, the figure is 46.3%; as for `CC(C)(CN1CCCC1)CN1CCC(Cn2cc(CCO)nn2)CC1`, -6.03%.
For `Clc1ccc(CN2CCCC2Cn2cncn2)c2ncccc12` (stereo not drawn), the INHIBITION was found to be 23.45%.
In the case of `CN(C(=O)c1cc(Cl)c[nH]1)C1CCN(c2ccccn2)CC1`, the INHIBITION stood at 50.4%.
As for `CCc1cccc(N2CCC(NC(=O)c3cc[nH]n3)CC2)c1`, the figure is 77.3%; as for `CC(C)c1nc(C2CCCN2CCN2CCCCC2)no1` (stereo not drawn), -0.55%; as for `CC(Cn1cc(Br)cn1)C(=O)Nc1ccn(C)n1` (stereo not drawn), 15.7%.
Consider `CCN(CC)CC1CN(Cc2ccco2)Cc2nccn2C1` (stereo not drawn), for which the INHIBITION is -33.9%.
With `NC(=O)c1c(SCCN2CCOCC2)sc2c(O)cc(=O)[nH]c12`, the INHIBITION was 20%.
To `CN(Cc1cc[nH]n1)C(=O)c1cn(Cc2ccccc2Cl)nn1` belongs 39.4%; to `CCn1nnc2c1C(COCCN(C)C)CN(Cc1ccco1)C2` (stereo not drawn), 62.3%; to `Cc1ccc2nc(C(=O)N3CCCC[C@]4(C)NC(=O)CCC[C@H]34)cn2c1`, -56.2%.
To `Cc1cccc(CNC(=O)CC2CCN(Cc3ccccn3)CC2)n1` belongs 18.3%; to `CC(OCCCNC(=O)c1cccnc1O)c1ccccc1` (stereo not drawn), -21.2%.
With `COc1cc(-c2cccc3c2OC(CN)C3)cc(OC)c1OC` (stereo not drawn), the INHIBITION is recorded as 48%.
Take `COCC(NC1CCSCC1)c1ccnn1C` (stereo not drawn): the INHIBITION was 47.6%.
As for `Cc1ccc(CN2CCCn3nnc(COCC4CC4)c3C2)s1`, the INHIBITION is listed as 23.3%.
As for `Cc1nc2[nH]cnc(Nc3cc(C)n(C)n3)c-2n1`, the figure is -6.42%; as for `COc1c(C)cnc(CN2CCOC(Cn3cncn3)C2)c1C` (stereo not drawn), 2.97%.
Turning to `CC(C)CNC(=O)[C@H]1C[C@H]2CN(Cc3cccnc3)C[C@@H]1O2`, the INHIBITION is given as 65.9%.
Take `COc1ccc(OC)c(C(=O)N(C)Cc2nnc3ccccn23)c1`: the INHIBITION is -35.7%.
Turning to `CCCS(=O)(=O)N1CCN(CCCO)CC1`, the INHIBITION was 11.5%.
As for `CC(NC(=O)N1CCCN(CC(F)F)CC1)c1ccco1` (stereo not drawn), the figure is 62.3%; as for `O=C(COCC1CC1)N1CCSCC1`, 64.9%.
Consider `CC(C)n1cnc2c1C(C(=O)N(C)C)N(Cc1ccccc1)CC2` (stereo not drawn), for which the INHIBITION came out at 4.61%.
For `Cc1oc(-c2cccc(F)c2F)nc1CN(CCO)C(C)C`, the INHIBITION was 13.6%.
`CC(C)n1c(=O)[nH]c2cn(-c3ccc(F)cc3)c(=O)n21`: the INHIBITION came to 3.16%.
As for `O=C(NCCc1ccncc1)c1cccc(S(=O)(=O)NC2CC2)c1`, the figure is -78.5%; as for `Cc1ccc(CN(Cc2ccccn2)C2CC(C)(C)NC(C)(C)C2)s1`, 37%.
Turning to `CC(C(=O)NCC1CCN(c2ccncc2)CC1)S(C)(=O)=O` (stereo not drawn), the INHIBITION stood at -7.94%.
As for `Cc1nc(C2CCCN2Cc2cc(=O)n(C)c(=O)n2C)no1` (stereo not drawn), the figure is 15.3%.
Consider `COCCC1COC2(CCN(C(C)=O)CC2)C1` (stereo not drawn), for which the INHIBITION was determined as 20.1%.
Turning to `COc1ccc(C2=Nn3c(CCCN)nnc3-c3ccccc3C2)cc1`, the INHIBITION came out at 18.4%.
As to `Cc1nccn1CC1CCN(C(=O)c2cccs2)CC1`, the INHIBITION is 14.2%.
Take `CNC(=O)c1cccnc1NCc1ccc(Cn2ccnc2)cc1`: the INHIBITION is 85.7%.
To `c1ccc2c(c1)CC(CNCc1ccncc1)(N1CCCCC1)C2` belongs 12.3%.
Take `Cc1ccc(N2CCO[C@@H]3CN(Cc4cccc(C)n4)CC[C@@H]3C2)nn1`: the INHIBITION came to 52.3%.
As for `CNC(=O)C1CN(C)CCN1c1nc(C)cc(C)n1` (stereo not drawn), the INHIBITION is given as -5.8%.
Regarding `Cc1nc(CC(=O)N2CCCCC2Cn2cccn2)cs1` (stereo not drawn), the INHIBITION was 7.08%.
To `CCc1nc(CN2CCCC(NCc3cnc(C)s3)C2)no1` (stereo not drawn) belongs 15.3%; to `O=C(c1cc[nH]n1)N1CCCC1c1cnccn1` (stereo not drawn), 31.6%; to `CS(=O)(=O)NC[C@H]1OC[C@H]2CN(Cc3ccsc3)CC[C@H]21`, -24.1%.
To `O=C(CN1CC(c2nc(-c3ccco3)no2)C1)NCC1CCCO1` (stereo not drawn) belongs 17.7%.
Consider `COc1ccc(Cl)cc1NCC(=O)NCCNc1ncccn1`, for which the INHIBITION is 45.7%.
To `CNS(=O)(=O)c1cccc(C(C)NCc2ccsc2)c1` (stereo not drawn) belongs 36.3%; to `CCNC(=O)[C@@H]1C[C@H](N)CN1Cc1ccc(Sc2ccc(C)cc2)o1`, 67.5%.
To `CN(Cc1cccnc1)C(=O)NC1CCN(Cc2ccccn2)CC1` belongs 16.8%; to `CCc1cnc2c(c1Nc1ccc3c(c1)OCO3)c(=O)n(C)c(=O)n2C`, 4.35%; to `CN(C)C(=O)CS(=O)(=O)Cc1cc(Cl)c2c(c1)OCCCO2`, 21.8%.
As for `Cc1cc(C)n(CC2CCCN2C(=O)c2cccc3c2OCO3)n1` (stereo not drawn), the figure is 25.15%; as for `Fc1cccc(N2CCCC3(C2)CN(c2ncccn2)CCO3)c1` (stereo not drawn), 80.5%; as for `CC(C)c1nnc2n1CCN(CC(=O)N1CCc3ccccc3C1)C2`, 46.5%.
For the compound `CC(CCN(C)C)NC(=O)N1CCSC(C)(C)C1` (stereo not drawn), the INHIBITION is on record as 60.3%.
As to `CC(=O)Nc1ccsc1C(=O)N1CC[C@H]2CC[C@@H](C1)N2C`, the INHIBITION was 33.3%.
Regarding `CC(c1cccc(Cl)c1)N(C)CCS(=O)(=O)CCC(N)=O` (stereo not drawn), the INHIBITION is recorded as 37.8%.
Take `N#CCCN1CCN(S(=O)(=O)c2ccc(Cl)s2)CC1`: the INHIBITION is 42%.
`Cn1cc(CN2CCOCC3(CCN(C4CCOCC4)C3)C2)cn1` (stereo not drawn): the INHIBITION turned out to be 11.6%.
